{
  "source": "PubChem BioAssay AID1053118",
  "about": "(Broad Institute, 2014)",
  "note": "Potency and affinity values are given separately. Activity calls are given as the source filed them.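 How the source made its calls: active means fitted half-maximal concentration for ATP signal loss at most twice the top valid dose; inconclusive means flat curve between -70 and -30%, or an invalid fit; inactive means flat within ±30%, wrong direction, or potency past limit.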",
  "data": [
    {"assay": "HepG2 cell cytotoxicity, dose response, cytotoxicity control, cherry-picks, set 5 (AID 1053118)", "details": "HepG2 viability, ATP luminescence, 72 h; series mostly up to 26 µM", "values": [
      {"smiles": "Nc1c(C(=O)NCc2ccco2)nnn1Cc1ccccc1", "outcome": "inactive"},
      {"smiles": "COCC(=O)Nc1ccc2c(c1)C(=O)N(C)[C@H]1CC[C@H](CC(=O)NCc3ccccc3Cl)O[C@@H]1CO2", "outcome": "inactive"},
      {"smiles": "C[C@@H]1CN([C@@H](C)CO)C(=O)c2cccc(NC(=O)Nc3ccc(C(F)(F)F)cc3)c2O[C@H]1CN(C)C(=O)Nc1cccc2ccccc12", "outcome": "inactive"},
      {"smiles": "C[C@@H]1CN([C@@H](C)CO)C(=O)c2cc(-c3ccccc3)cnc2O[C@@H]1CN(C)C(=O)c1cccc(F)c1", "outcome": "inactive"},
      {"smiles": "c1ccc2[nH]c(SCc3cn4cccnc4n3)nc2c1", "outcome": "inactive"},
      {"smiles": "CN(C)C(=O)c1ccc(-c2ccc3c(c2)[C@@H]2[C@@H](CCN2C(=O)c2ccc(F)cc2)[C@H](CO)N3C)cc1", "outcome": "inactive"},
      {"smiles": "C[C@@H](O)C#Cc1ccc2c(c1)O[C@@H](CN(C)C)[C@@H](C)CN([C@@H](C)CO)S2(=O)=O", "outcome": "inactive"},
      {"smiles": "O=C(NCCS(=O)(=O)N1CCN(c2ccc(F)cc2)CC1)c1ccc(Br)o1", "outcome": "inactive"},
      {"smiles": "C[C@H](CO)N1C[C@H](C)[C@H](CN(C)Cc2ccccc2)Oc2ncc(-c3ccccc3)cc2C1=O", "outcome": "inactive"},
      {"smiles": "C[C@@H]1CN([C@H](C)CO)C(=O)c2cc(-c3ccccc3)cnc2O[C@H]1CN(C)Cc1ccccc1", "outcome": "inactive"},
      {"smiles": "COC(=O)C[C@@H]1CC[C@H]2[C@H](COc3ccc(NC(=O)Cc4cccs4)cc3C(=O)N2C)O1", "outcome": "inactive"},
      {"smiles": "C[C@@H]1CN([C@@H](C)CO)C(=O)c2cc(NC(=O)CCCN(C)C)ccc2O[C@@H]1CN(C)Cc1ccc(-c2ccccc2)cc1", "outcome": "inactive"},
      {"smiles": "O=C(NCc1ccccc1)c1ccc(-c2cn[nH]c2)c2ccoc12", "outcome": "inactive"}
    ]}
  ]
}
